Results on 40 compounds are retold here after PubChem BioAssay (Tox21).

Several values for one entry are separate records, joined by “and”; a condition that tells them apart may be missing. Identical values can stand only once. Results filed as inconclusive are left out. A call without a number means that no potency is given here. Activity calls are given as the source filed them. Calls come from the whole dose curve; as a rule, active = well fitted cell-killing curve with a large enough effect in the repeat runs; inconclusive = weak or mixed curves, or effect the other way; inactive = no such curve, though single readings can be large or run the other way.
Potency is the fitted concentration of half-maximal effect.

The assay can be described thus: qHTS assay to identify small molecule agonists of the vitamin D receptor (VDR) signaling pathway - cell viability counter screen (AID 743224). Note: nearly all actives have a fitted effect of over 50% in size. The following applies: VDR-bla HEK293T viability, CellTiter-Glo luminescence, 16 h; series mostly up to 62.6 µM. The text has this: U.S. Tox21 Program National Center for Advancing Translational Sciences [NCATS] NIH Chemical Genomics Center [NCGC] U.S. Environmental Protection Agency [EPA] National Institutes of Environmental Health Sciences [NIEHS] National Toxicology Program [NTP] U.S. Food and Drug Administration [FDA] Tox21 Assay Overview: The vitamin D receptor (VDR), a member of nuclear hormone receptor superfamily, plays a critical role in calcium homeostasis and bone metabolism. It is also involved in cell differentiation and growth, and thrombogenicity. […] The cytotoxicity of the Tox21 compound library against the VDR-bla cell line was tested in parallel by measuring the cell viability using CellTiter-Glo assay (Promega, Madison, WI) in the same wells.
Tox21 Assay Protocol Summary: VDR-bla cells were dispensed at 2,000 cells/6 uL/well into black wall/clear-bottom 1536-well plates using a Multidrop Combi (Thermo Fisher Scientific, Waltham, MA) dispenser. After the assay plates were incubated at a 37C and 5% CO2 for 4 h, 23 nL of compounds dissolved in DMSO, positive controls or DMSO only was transferred to the assay plate by a Pintool station (Kalypsys, San Diego, CA). The plates were incubated at 37C and 5% CO2 for 16 h. After 1 uL of LiveBLAzerTM B/G FRET substrate was added using a Bioraptr Flying Reagent Dispenser (FRD) workstation (Beckman Coulter, Indianapolis, IN, USA), the plates were incubated at room temperature for 2 h, and fluorescence intensity was measured by an Envision plate reader (PerkinElmer, Shelton, CT). For cell viability readout that measures cytotoxicity, 3 ul/well of CellTiter-Glo reagent was added into the assay plates using a FRD. After 30 min incubation at room temperature, the luminescence intensity in the plates was measured using a ViewLux (PerkinElmer) plate reader.
For orientation: qHTS replaces the single test concentration by a dilution series.
With `CCCCC(C#N)(Cn1cncn1)c1ccc(Cl)cc1` (stereo not given), the Potency result is “inactive”.
To `Brc1ccc(Br)cc1` belongs “inactive”; to `CC(O)CN(CC(C)O)CC(C)O` (stereo not given), “inactive”; to `CC(C)(O)C#N`, “inactive”.
To `ClC(Cl)(Cl)c1ccccc1` belongs “inactive”; to `COP(=S)(OC)SCn1nnc2ccccc2c1=O`, “inactive”; to `CCOP(=S)(OCC)OP(=S)(OCC)OCC`, “inactive”.
To `CNC(=S)S` belongs “inactive”; to `O=NN1CCOCC1`, “inactive”; to `ClC(Cl)=C(Cl)C(Cl)=C(Cl)Cl`, “inactive”.
Consider `N#CCCCCC#N`, for which the Potency entry was “inactive”.
With `c1ccc2c(c1)Nc1ccccc1S2`, the Potency result is “inactive”.
To `c1ccc(C2CO2)cc1` (stereo not given) belongs “inactive”.
Under `CCCCOC(=O)COC(=O)c1ccccc1C(=O)OCCCC` stands “inactive”.
Under `CC(C)(O)C(=O)Nc1ccc([N+](=O)[O-])c(C(F)(F)F)c1` stands “inactive”.
For `CCOS(=O)(=O)OCC`, the Potency result is “inactive”.
In the case of `O=C1Nc2ccc(Cl)cc2C(c2ccccc2)=NC1O` (stereo not given), the Potency result is “inactive”.
To `COc1ccc(CO)cc1` belongs “inactive”; to `Clc1ccccc1-c1nnc(-c2ccccc2Cl)nn1`, “inactive”; to `CN(C)P(=O)(N(C)C)N(C)C`, “inactive”.
Under `NN=C(N)N` stands “inactive”.
To `CCNc1nc(Cl)nc(NC(C)(C)C#N)n1` belongs “inactive”.
With `NC(=O)CN1CCCC1=O`, the Potency entry was “inactive”.
To `O=[N+]([O-])c1ccc(Cl)c([N+](=O)[O-])c1` belongs 14 µM (active) and 17.4 µM (active).
To `CN(C)c1ccccc1` belongs “inactive”; to `CCC[CH2][Sn]([Cl])([CH2]CCC)[CH2]CCC`, 437 nM (active) and 1.23 µM (active).
For `C[N+](C)(C)CC(=O)O`, the Potency entry was “inactive”.
Under `Nc1ncn[nH]1` stands “inactive”.
Under `C[C@]12CCC(=O)C=C1CC[C@@H]1[C@@H]2CC[C@@]2(C)[C@H]1CC[C@]2(C)O` stands “inactive”; under `CC[n+]1c(-c2ccccc2)c2cc(N)ccc2c2ccc(N)cc21`, 21.8 µM (active).
With `ClCc1ccccn1`, the Potency result was “inactive”.
Under `CSc1nc(NC(C)C)nc(NC(C)C)n1` stands “inactive”; under `Clc1cccc(C(Cl)(Cl)Cl)n1`, “inactive”; under `Nc1ccc([N+](=O)[O-])cc1N`, “inactive”.
With `O=NN(c1ccccc1)c1ccccc1`, the Potency result is “inactive”.
To `Oc1ccc(Cl)cc1Cl` belongs “inactive”.
For the compound `CC(C)=CC1C(C(=O)OCN2C(=O)C3=C(CCCC3)C2=O)C1(C)C` (stereo not given), the Potency result is “inactive”.
To `[Cl-].[Cl-].[Cl-].[Fe+3]` belongs “inactive”; to `O=C(O)c1nn(Cc2ccc(Cl)cc2Cl)c2ccccc12`, “inactive”.
Under `CCOP(=S)(OCC)SCn1c(=O)oc2cc(Cl)ccc21` stands “inactive”.
